The record followed here is PubChem BioAssay (Tox21).

The nature of assay [1]: qHTS assay for small molecule agonists of the p53 signaling pathway (AID 651631; calls by dose curve; also: nearly all actives have a fitted effect of over 15% in size). In short, it runs like this:
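Beta-lactamase reporter activity under p53 response elements was quantified in HCT-116 cells by FRET fluorescence, following 16 h incubation with test compounds at 37 °C and 2 h substrate development at room temperature.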
(In general: In qHTS, concentration-response curves come from the screen itself.)

Assay [2] can be described thus: qHTS assay for small molecules that induce genotoxicity in human embryonic kidney cells expressing luciferase-tagged ATAD5 (AID 651632). Also: nearly all actives have a fitted effect of over 15% in size. In short, it runs like this: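 Luminescence read-out: after 16 hr compound exposure at 37C, ATAD5-luciferase HEK293T cells received Amplite, 30 min RT, then CCD imaging. A rise in signal marks genotoxic stress.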
The nature of assay [3]: qHTS assay for small molecule agonists of the p53 signaling pathway - cell viability (AID 651633; calls by dose curve;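 also: p53RE-bla HCT reporter cells with a stable beta-lactamase p53 reporter; series mostly up to about 83 µM; nearly all actives have a fitted effect of over 30% in size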). In short, it runs like this: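 p53RE-bla cells, seeded at 4,000 per well and rested 5 h at 37 C/5% CO2, received compounds in DMSO for 16 h at 37 C. CellTiter-Glo was then added, and luminescence was read after 30 min at room temperature to gauge cytotoxicity.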
Assay [4] in a line: qHTS assay for small molecules that induce genotoxicity in human embryonic kidney cells expressing luciferase-tagged ATAD5 - cell viability (AID 651634; calls by dose curve; also: nearly all actives have a fitted effect of over 25% in size). Summed up: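 HEK293T ATAD5-luc cells, 2,000/well; compound 15.5 hr, 37C/5% CO2; CellTiter-Fluor 30 min, 37C; fluorescence read.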
Assay [5] can be described thus: qHTS assay for small molecule disruptors of the mitochondrial membrane potential - cell viability (AID 720634; calls by dose curve;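 also: human HepG2 liver cancer cells; series mostly up to about 83 µM; nearly all actives have a fitted effect of over 20% in size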). In short, it runs like this: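 Luminescence from CellTiter-Glo (ATP content) gave viability in HepG2 cells, read in the same wells as the MMP dye assay after 1 hr compound exposure at 37 C.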
Assay [6] can be described thus: qHTS assay to test for compound auto fluorescence at 590 nm (red) in HepG2 cells (AID 720674). Summed up: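 Intrinsic compound fluorescence in the red window (Ex/Em 540/590 nm) is measured in attached HepG2 cells exposed for 1 hr, DMSO vehicle as baseline, benchmarked to Rose Bengal sodium.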
Assay [7] in a line: qHTS assay to test for compound auto fluorescence at 535 nm (green) in HepG2 cells (AID 720675).
A short description of assay [8]: qHTS assay to test for compound auto fluorescence at 460 nm (blue) in HEK293 cells (AID 720678). In short, it runs like this: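 HEK293, 2,000 cells/well, 10% dialyzed FBS; attach 4-5 hr 37C; pin compound or DMSO; o/n 37C/5% CO2; fluorescence 405/460 nm; triamterene-equivalent units.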
Assay [9] is described as follows: qHTS assay to test for compound auto fluorescence at 590 nm (red) in HEK293 cells (AID 720679). In short, it runs like this: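 Intensity at 540nm excitation and 590nm emission is reported as Rose Bengal sodium-equivalent autofluorescence. Measurements followed overnight exposure (37C, 5% CO2) of HEK293 cells, 2,000 per well, to 23 nL compound.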
Assay [10] is described as follows: qHTS assay to test for compound auto fluorescence at 535 nm (green) in HEK293 cells (AID 720680).
Assay [11] is described as follows: qHTS assay to test for compound auto fluorescence at 460 nm (blue) in HEK293 cell free culture (AID 720681). Summed up:
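Test compounds were pinned into cell-free culture medium (DMEM with 10% FBS) and fluorescence was read directly at Ex/Em 405/460 nm. Signals were expressed as fluorescence equivalents of triamterene, with DMSO vehicle as control.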

Assay [12] is described as follows: qHTS assay to test for compound auto fluorescence at 535 nm (green) in HEK293 cell free culture (AID 720682). Summed up: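 Each library compound, or DMSO control, is added by pintool to medium alone, comprising DMEM and 10% FBS. Emission at 535 nm following 485 nm excitation is quantified against fluorescein.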
A short description of assay [13]: qHTS assay to test for compound auto fluorescence at 590 nm (red) in HEK293 cell free culture (AID 720683). Summed up:
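Tox21 10K library compounds were pinned into cell-free DMEM with 10% FBS and fluorescence was read at excitation 540 nm. Activity is expressed as Rose Bengal sodium equivalency.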

Assay [14] can be described thus: qHTS assay to test for compound auto fluorescence at 590 nm (red) in HepG2 cell free culture (AID 720684). In short, it runs like this: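 Readout: intrinsic compound fluorescence at 590 nm emission after 540 nm excitation, scaled to Rose Bengal sodium. Matrix was cell-free MEM with 10% FBS; DMSO vehicle wells served as control.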
Assay [15] can be described thus: qHTS assay to test for compound auto fluorescence at 460 nm (blue) in HepG2 cell free culture (AID 720685). Summed up: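 Cell-free plates of MEM plus 10% FBS received 23 nL compound or DMSO vehicle; blue-channel (405/460 nm) intensity scored against triamterene as reference fluorophore.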
The nature of assay [16]: qHTS assay to test for compound auto fluorescence at 535 nm (green) in HepG2 cell free culture (AID 720686).
The nature of assay [17]: qHTS assay to test for compound auto fluorescence at 460 nm (blue) in HepG2 cells (AID 720687). In short, it runs like this: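 Cells (2,000/well in MEM with 10% FBS) attached overnight at 37 C, then were exposed to compound or DMSO for 1 hr at 37 C, 5% CO2. Fluorescence read at Ex/Em 405/460 nm, expressed as triamterene-equivalent signal.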
Assay [18] deals with Glucocorticoid receptor (Homo sapiens) (UniProt P04150). The assay is described as follows: qHTS assay to identify small molecule agonists of the glucocorticoid receptor (GR) signaling pathway (AID 720691; active = well fitted activation curve with a large enough effect in the signal ratio in the repeat runs, not every such curve was filed as active; the % refers to the signal ratio). Summed up: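 HeLa GR-bla reporter line; cells pre-incubated 4 h, compound in DMSO 18 h at 37 C; LiveBLAzer B/G FRET substrate 2 h RT; fluorescence intensity read-out.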

Assay [19] shares this target. The assay is described as follows: qHTS assay to identify small molecule antagonists of the glucocorticoid receptor (GR) signaling pathway (AID 720692; active = well fitted inhibition curve with a large enough effect in the signal ratio in the repeat runs, not every such curve was filed as active; the % refers to the signal ratio). Summed up:
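Read-out: beta-lactamase FRET substrate fluorescence, 2 h at room temperature, in HeLa cells stably carrying a GRE-driven bla reporter. Compounds were co-incubated with 5 nM dexamethasone agonist (final) for 18 h at 37 C.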

Assay [20] is described as follows: qHTS assay for small molecule disruptors of the mitochondrial membrane potential (AID 720635). Also: potency is read from the fitted curve at half-maximal effect. Summed up:
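HepG2 cells (2,000/well) attached overnight at 37C, then took compound for 1 hr at 37C, 5% CO2. Mito-MPS dye was added for 30 min; fluorescence was read at 490/535 nm (monomers) and 540/590 nm (aggregates).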

Unmarked numbers belong to inactive results. Results filed as inconclusive are left out. Calls of active or inactive are those of the source. Unless noted, calls follow the shape of the dose curve; as a rule, active = well fitted curve in the direction sought with a large enough effect in the repeat runs; inconclusive = weak or mixed curves; inactive = no such curve, though single readings can be large; an effect the other way counts as inactive or inconclusive.
% is scaled to controls: 0 for no effect and ±100 for the full control effect.

Chain of Glucocorticoid receptor (Homo sapiens) (P04150 whole entry, looked up): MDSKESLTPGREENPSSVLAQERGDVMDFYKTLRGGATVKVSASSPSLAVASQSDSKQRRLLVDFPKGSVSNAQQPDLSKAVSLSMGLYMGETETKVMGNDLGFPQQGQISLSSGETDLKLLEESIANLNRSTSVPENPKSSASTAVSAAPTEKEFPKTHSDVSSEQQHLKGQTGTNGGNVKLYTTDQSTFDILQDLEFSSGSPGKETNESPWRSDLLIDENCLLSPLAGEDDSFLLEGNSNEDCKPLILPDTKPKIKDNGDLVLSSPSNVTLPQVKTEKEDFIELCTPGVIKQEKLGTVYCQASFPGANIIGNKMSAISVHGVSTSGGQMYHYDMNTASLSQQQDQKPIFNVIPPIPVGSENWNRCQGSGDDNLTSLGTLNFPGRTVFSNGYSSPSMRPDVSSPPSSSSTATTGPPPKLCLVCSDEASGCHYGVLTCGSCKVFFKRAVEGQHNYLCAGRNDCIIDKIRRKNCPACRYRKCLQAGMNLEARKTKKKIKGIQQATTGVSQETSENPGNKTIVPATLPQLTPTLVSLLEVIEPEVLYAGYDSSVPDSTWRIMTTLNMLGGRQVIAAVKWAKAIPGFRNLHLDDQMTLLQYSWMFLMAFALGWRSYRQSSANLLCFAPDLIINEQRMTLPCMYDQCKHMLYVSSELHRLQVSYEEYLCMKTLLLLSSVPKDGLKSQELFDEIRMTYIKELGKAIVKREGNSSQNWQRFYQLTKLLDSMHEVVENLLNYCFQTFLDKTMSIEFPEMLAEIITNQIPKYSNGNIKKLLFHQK

As to `CNc1c2c(nn1C)CCCC2`, the Potency entry in assay [1], in [2], in assay [3], in assay [4], in assay [8] and in assay [11] was “inactive” throughout. Further, the Potency entry in assay [15], in assay [17], in assay [18] and in [19] was “inactive” in each case. Moreover, the result in [5], in assay [6], in assay [7], in assay [9], in [10] and in assay [12] was inactive. Further, the molecule was called inactive in [13], in assay [14] and in assay [16].

As for `CCCCCCCCCCCCCCN(C)C`, the Potency result in assay [1], in assay [2], in [3], in assay [4], in assay [20] and in assay [18] was “inactive” in each case. The Potency entry in assay [19] is “inactive”. Also, in [5], the call was inactive. In assay [6], the fluorescence, relative to Rose Bengal is 0.132% [at 18.6 µM]. The fluorescence, % of fluorescein control in [7] is 0.0291% [at 18.6 µM]; in assay [16], -0.0531% [at 18.6 µM]. In addition, the fluorescence, % of triamterene in assay [8] is -0.142% [at 18.6 µM]. The fluorescence, % of fluorescent control is 0.0361% [at 18.6 µM] in assay [9], -0.0109% [at 18.6 µM] in [13], -0.025% [at 18.6 µM] in assay [15] and -0.0432% [at 18.6 µM] in assay [17]. Besides, the fluorescence, % of fluorescein in assay [10] is 0.0258% [at 18.6 µM]. Further, the activity change in [12] is -0.0109% [at 18.6 µM]. For the same molecule, in [14], the fluorescence, % of Rose Bengal was -0.054% [at 18.6 µM].

Turning to `FC(F)(F)C(F)(F)C(F)(F)C(F)(F)CCI`, the Potency entry in [1], in assay [2], in assay [3], in [4], in [20] and in assay [8] was “inactive” throughout. Also, the Potency result in assay [15], in assay [17], in assay [18] and in assay [19] was “inactive” each time. Besides, the outcome in assay [5], in assay [6], in [7], in assay [9], in [10] and in assay [12] was inactive. Moreover, the molecule was called inactive in [13], in assay [14] and in [16].

In the case of `CC(C)(O)CCc1ccccc1`, the Potency result in assay [1], in assay [2], in assay [3], in [20], in assay [8] and in assay [11] was “inactive” each time. The Potency entry in assay [15], in assay [17] and in assay [18] was “inactive” throughout. In addition, the result in assay [5], in assay [6], in [7], in [9], in assay [10] and in [12] was inactive. In addition, the molecule was called inactive in [13], in assay [14] and in assay [16].

Take `O=C(O)CCS`: the Potency result in [1], in assay [2], in [3], in assay [4], in assay [8] and in assay [11] was “inactive” in each case. In addition, the Potency entry in [15] and in [17] was “inactive” in each case. The outcome in assay [6], in assay [7], in assay [9], in [10], in [12] and in assay [13] was inactive. The molecule was classed as inactive in assay [14] and in assay [16].

With `CCN(CC)CCNC(=O)c1cc(Cl)c(N)cc1OC`, the Potency entry in assay [1], in assay [2], in [4], in assay [20], in assay [8] and in [11] was “inactive” throughout. Also, the Potency entry in [15] and in assay [17] was “inactive” in each case. Moreover, the call in assay [5], in assay [6], in assay [7], in assay [9], in assay [10] and in assay [12] was inactive. Moreover, the molecule was called inactive in [13], in assay [14] and in assay [16].

With `Nc1ccc(NC(=O)c2ccc(N)cc2)cc1`, the Potency result in assay [1], in [2], in assay [4], in assay [8], in [11] and in assay [15] was “inactive” in each case. Also, in assay [17], the Potency result is “inactive”. For the same molecule, the molecule was classed as inactive in assay [5], in assay [6], in [7], in [9], in [10] and in assay [12]. Further, the result in assay [13], in assay [14] and in assay [16] was inactive. Further, in assay [20], the Potency is 1370 nM (active).
